Data taken from PubChem BioAssay (NCI).
This is part of a sample that, as a whole, favours compounds with a hit. Of some 83,000 tested, about 20% had one in any assay.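 For each line, cells grew in 96-well plates with the test compound present at a single concentration for 48 hours.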 Values without a mark were called inactive. Active and inactive are the calls of the source. How the source made its calls: active means growth percent below 10; inactive means the rest.

What was measured:
Assay in all cases: NCI-60 one-dose screen, 48 h (100 = growth as untreated, 0 = no growth, -100 = all killed)
Conditions in all cases: 10 µM unless noted
K-562 leukemia = tested on: K-562 leukemia
MALME-3M melanoma = tested on: MALME-3M melanoma
MDA-MB-231 breast = tested on: MDA-MB-231 breast
RXF 393 renal = tested on: RXF 393 renal
SF-268 CNS = tested on: SF-268 CNS
SF-295 CNS = tested on: SF-295 CNS
SF-539 CNS = tested on: SF-539 CNS
UACC-257 melanoma = tested on: UACC-257 melanoma
M14 melanoma = tested on: M14 melanoma
HCT-15 colon = tested on: HCT-15 colon

Structure (SMILES) | growth (K-562 leukemia) | growth (MALME-3M melanoma) | growth (MDA-MB-231 breast) | growth (RXF 393 renal) | growth (SF-268 CNS) | growth (SF-295 CNS) | growth (SF-539 CNS) | growth (UACC-257 melanoma) | growth (M14 melanoma) | growth (HCT-15 colon)
COC1CC2CCC(C)C(O)(O2)C(=O)C(=O)N2CCCCC2C(=O)OC(C(C)CC2CCC(O)C(OC)C2)CC(=O)C(C)C=C(C)C(O)C(OC)C(=O)C(C)CC(C)/C=C/C=C/C=C1C (stereo not given) | 70.4% | 21.1% | 52.4% | 20.4% | 57.2% | 16.6% | 35.8% | 50.8% | 48.5% | 46.2%
Cc1nnc(Nc2ccc(NC(=O)Nc3ccc(Cl)cc3)cc2)c2ccccc12 | -16.7% (active) | -9.9% (active) | 23.1% | -39.7% (active) | 48.7% | 4.8% (active) | 16.2% | 73.8% | 37.3% | 6.39% (active)
O=[N+]([O-])c1ccc2c(c1)S(=O)c1cc([N+](=O)[O-])ccc1N2 | 115% | 113% | 96.3% | 104% | 104% | 106% | 98.3% | 96.6% | 91.7% | 99%
O=C(COC(=O)[C@H](C[Se][Se]C[C@H](NC(=O)c1ccc(Br)cc1F)C(=O)OCC(=O)c1ccc(F)cc1)NC(=O)c1ccc(Br)cc1F)c1ccc(F)cc1 | -1.8% (active) | -64.4% (active) | -82.2% (active) | -99.3% (active) | -74.1% (active) | -65.8% (active) | -98.5% (active) | -50.2% (active) | -64.6% (active) | -42.6% (active)
Cc1scc2c1N(C(=O)CN1CCN(C)CC1)c1ccccc1NC2=O | 108% | 108% | 99.6% | 111% | 110% | 101% | 112% | 106% | 111% | 107%
COc1ncc(-c2ccc3nccc(C#CCN4CCN(S(C)(=O)=O)CC4)c3c2)cc1NS(=O)(=O)c1ccc(F)cc1F | 8.7% (active) | -32.3% (active) | 10.5% | -23.5% (active) | 6.1% (active) | 13% | -16.1% (active) | -4.75% (active) | -2.97% (active) | 10.4%
COc1ccc(C(=O)Nc2nc(-c3ccc(Cl)cc3)cs2)cc1 | 104% | 111% | 105% | 97.1% | 105% | 97.5% | 93% | 98.5% | 113% | 94.9%
COc1ccccc1[C@H]1c2[nH]c3ccccc3c2C[C@H]2C(=O)N(CCCCCCC(=O)NO)CC(=O)N12 | 11.3% | -1.09% (active) | 66% | 65.5% | 94.3% | 71.9% | 40.2% | 26.5% | 36.3% | 87.1%
CCn1c2c(c3ccccc31)SC1c3cccn3CCN1C2=S (stereo not given) | 105% | 112% | 96.7% | 151% | 96.4% | 106% | 97.9% | 98% | 94.4% | 82.3%
COc1cc2c(c(OC)c1OC)CCc1cnoc1-2 | 99.8% | 100% | 107% | 121% | 109% | 108% | 100% | 103% | 122% | 102%
CCc1[nH]nc(-c2ccc(OC)cc2)c1-c1ccccc1OCCN(CC)CC | 88.4% | 95.5% | 99.2% | 79.3% | 89% | 85.7% | 99% | 97.9% | 87.1% | 105%
Cc1nn(-c2ccccc2)c2c1oc(=O)c1cc(Cl)ccc12 | 106% | 106% | 94% | 116% | 90.6% | 109% | 97.9% | 99.7% | 92.6% | 99.4%
c1coc([C@@H]2C[C@@H]3Cc4ccc5ccccc5c4N2O3)c1 | 102% | 97.7% | 108% | 94.2% | 111% | 101% | 99.6% | 99.2% | 108% | 99.5%
N=c1ccn2c(n1)O[C@@H]1[C@@H](O)[C@H](CO)O[C@@H]12 | 67.1% | 59.1% | 91.7% | 96.4% | 65.8% | 88.7% | 98.4% | 70.3% | -1.79% (active) | 64.4%
CC(C)[O-].CC(C)[O-].CN(CCN(C)Cc1cc(F)cc(F)c1[O-])Cc1cc(F)cc(F)c1[O-].[Ti+4] | 8.81% (active) | -55.4% (active) | 11% | -79.1% (active) | 6.13% (active) | -9.78% (active) | -0.0224% (active) | 17.1% | -41.9% (active) | 15.5%
COc1ccc(C2=NN(C(C)=O)C(c3cc(OC)c(OC)c(OC)c3)C2)cc1 (stereo not given) | 75.4% | 120% | 109% | 111% | 94.4% | 95.4% | 91.5% | 113% | 98.3% | 84.6%
Cc1ccccc1-c1cc(Cc2ccccc2O)c(=O)[nH]n1 | 91.7% | 151% | 90.7% | 140% | 85.1% | 113% | 107% | 122% | 120% | 107%
CC(=O)O[C@H]1C(=O)[C@@]2(C)C([C@H](OC(=O)c3ccccc3)[C@]3(O)C[C@H](OC(=O)[C@H](O)[C@@H](NC(=O)c4ccccc4)c4ccccc4)C(C)=C1C3(C)C)[C@]1(OC(C)=O)CO[C@@H]1C[C@@H]2O (stereo not given in full) | 12.5% | 57.3% | 17% | -17.9% (active) | 30.2% | -8.51% (active) | 13.1% | 45% | 20% | 23.7%
Cc1c(NCc2nnc3n(Cc4ccccc4)c(=O)c4c5c(sc4n23)CCCC5)c(=O)n(-c2ccccc2)n1C | 53.5% | 113% | 96.5% | 84.5% | 74.1% | 67.2% | 103% | 80.9% | 83.2% | 94.6%
CN(CC(=O)N(Cc1ccc(C2CCCCC2)cc1)c1ccc(C(=O)O)cc1)S(=O)(=O)c1c(F)c(F)c(F)c(F)c1F | 1.31% (active) | 62% | -28.7% (active) | -87.3% (active) | 67.5% | 108% | 99.2% | 31.6% | 19.9% | -46.1% (active)
Cc1cc(C(C)(C)c2cc(C)c(O)c(CN(C)C)c2)cc(CN(C)C)c1O | 76.6% | 57.7% | 59.5% | 61.5% | 101% | 100% | 80.3% | 85% | 77.7% | 80.8%
CCC[C@H](N[C@@H](C)C(=O)N1[C@H](C(=O)O)C[C@@H]2CCCC[C@@H]21)C(=O)OCC | 116% | 94.2% | 90.4% | 114% | 105% | 111% | 91.4% | 97.9% | 113% | 99.3%
O=[N+]([O-])c1ccc(N/N=C\c2ccccc2[N+](=O)[O-])nc1 | 94.6% | 117% | 110% | 102% | 107% | 103% | 109% | 119% | 126% | 100%
CCCCN(CCCC)CCCOC(=O)c1ccc(N)cc1 | 96.5% | 93% | 86.8% | 92.1% | 96.3% | 84.5% | 94.4% | 88% | 93.7% | 101%
NC(=O)NN=C(C1CC1)C1CC1 | 94.8% | 143% | 118% | 138% | 102% | 106% | 90.2% | 101% | 106% | 98%
Nc1ccccc1-c1ccc([N+](=O)[O-])cc1 | 15.5% | 111% | 67% | 111% | 49.4% | 44.2% | 52.8% | 78.9% | 44.7% | 47.8%
